Several values for one entry are separate records, joined by “and”; a condition that tells them apart may be missing. Equal entries are not always repeated. Records with an inconclusive call do not appear. Activity calls are given as the source filed them. Unless noted, calls follow the shape of the dose curve; as a rule, active = well fitted curve in the direction sought with a large enough effect; inconclusive = small, poorly fitted or top-dose-only effect, or another doubt; inactive = no such curve, though single readings can be large; an effect the other way counts as inactive or inconclusive.
Columns and labels:
[1] = qHTS assay for small molecule disruptors of the mitochondrial membrane potential - 5 hr assay (AID 651755; calls by dose curve; also: % is scaled to controls: 0 for no effect and ±100 for the full control effect; nearly all actives have a fitted effect of over 40% in size)
How it was run: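 Read-out: ratiometric Mito-MPS fluorescence, green monomer (ex 490/em 535) vs red mitochondrial aggregate (ex 540/em 590). HepG2 cells treated 5 hr at 37C before 30 min dye loading.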

[2] = biological target: Tumor necrosis factor (Homo sapiens) (UniProt P01375); assay: qHTS assay to identify small molecules that stimulate Tumor Necrosis Factor-alpha (TNF-alpha) secretion (AID 651757; active = well fitted curve in the direction sought with a large enough effect in the signal ratio; the % refers to the signal ratio; also: 0% is about no effect)
How it was run: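 THP-1 cells, 3000/well; compound 17 hrs, 37 C; add cryptate/XL665 anti-TNF-alpha antibody pair; 3 hr RT; TR-FRET (HTRF) read of secreted TNF-alpha. Quantitative HTS format.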

[3] = qHTS assay for environmental chemicals that activate the Aryl hydrocarbon Receptor (AhR) signaling pathway (AID 651777); settings: 1A2-DRE human hepatoma cells, luciferase, 24 h; activation: hits give high values; also: % of control where 0% means no effect; nearly all actives have a fitted effect of over 15% in size
How it was run: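 Measured luciferase activity, read 30 min after One-Glo addition at room temperature, from human hepatoma cells bearing a dioxin response element–CYP1A2 promoter reporter and exposed to compound for 24 hr at 37 C.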

[4] = biological target: Peroxisome proliferator-activated receptor alpha (Homo sapiens) (UniProt Q07869); assay: qHTS assay for small molecule agonists of the peroxisome proliferator-activated receptor alpha (PPARalpha) signaling pathway (AID 651778); settings: PathHunter PPARalpha complementation, chemiluminescence, 6 h; hits give high values; also: % of control where 0% means no effect
How it was run: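 Enzyme-fragment complementation assay in which ligand-bound PPARalpha translocates and forms an active enzyme that generates chemiluminescence. Cells were plated overnight, exposed to compound for 6 hr at 37 C, and then given detection reagent for 60 min at room temperature.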

[5] = biological target: Nuclear receptor ROR-gamma (Homo sapiens) (UniProt P51449); assay: qHTS assay for small molecule antagonists of the retinoid-related orphan receptor gamma (ROR-gamma) signaling pathway (AID 651802);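 also: CHO cells with doxycycline-induced ROR-gamma expression; luciferase reporter luminescence driven by ROR response element; series mostly up to about 92 µM; % is scaled to controls: 0 for no effect and ±100 for the full control effect; nearly all actives have a fitted effect of over 60% in size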
How it was run: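 Luciferase read-out: ONE-Glo luminescence after 30 min at room temperature, following 16hr doxycycline induction at 37C, 5% CO2 of CHO cells with TET-inducible ROR and RORE-LUC reporter; decreased luminescence = reduced reporter activity.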

[6] = qHTS assay for small molecule antagonists of the retinoid-related orphan receptor gamma (ROR-gamma) signaling pathway - cell viability counter screen (AID 720652; active = well fitted curve in the direction sought with a large enough effect in the repeat runs; an effect the other way counts as inactive or inconclusive;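 also: CHO reporter cells with doxycycline-induced ROR-gamma expression; series mostly up to about 92 µM; compound exposure lasted 16 hr before ATP read; % is scaled to controls: 0 for no effect and ±100 for the full control effect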)
How it was run: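 CHO RORE-LUC/TET-ROR line, 1,000 cells/well, 37 C 5% CO2 5 hr; cpd or DMSO + doxycycline induction, 16 hr. CellTiter-Glo, 30 min RT, luminescence = ATP content.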

[7] = qHTS assay for small molecule agonists of the antioxidant response element (ARE) signaling pathway measured by Nrf2-dependant transcriptional activity - cell viability counter screen (AID 720653; active = well fitted curve in the direction sought with a large enough effect in the repeat runs; an effect the other way counts as inactive or inconclusive; also: % is scaled to controls: 0 for no effect and ±100 for the full control effect); settings: ARE-bla HepG2 viability, CellTiter-Glo ATP luminescence, 16 h; hits give low values
How it was run: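 ARE-bla HepG2 cells treated with compounds for 16 h at 37C; this counter screen measures viability as intracellular ATP by CellTiter-Glo luminescence after 30 min at room temperature.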

[8] = qHTS assay for cell viability of HEK293 cells (AID 743288); settings: ATP luminescence (CellTiter-Glo), 18 h, hits give low values; also: % is scaled to controls: 0 for no effect and ±100 for the full control effect; nearly all actives have a fitted effect of over 50% in size
How it was run: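 Viable-cell counts were inferred from luciferase-based ATP content in HEK293 cells seeded at 2,000/well, pre-incubated ≥5 h, then dosed with DMSO-solubilised compounds for 18 h at 37 C.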

[9] = qHTS assay for cell viability of the p53RE-bla HCT-116 cell line (AID 743292); also: % is scaled to controls: 0 for no effect and ±100 for the full control effect; nearly all actives have a fitted effect of over 55% in size
How it was run: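 Intracellular ATP of p53RE-bla HCT-116 cells measured by luciferase luminescence following 16 h compound incubation at 37 C; DMSO-only wells served as vehicle controls.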

[10] = biological target: Nuclear receptor subfamily 1 group I member 2 (Rattus norvegicus) (UniProt Q9R1A7); assay: qHTS assay for small molecule activators of the rat pregnane X receptor (rPXR) signaling pathway (AID 651751; call rule not given here; also: 0% is about no effect); settings: rPXR reporter cells, luciferase (One-Glo), 24 h
[11] = qHTS assay for small molecule activators of the human pregnane X receptor (PXR) signaling pathway (AID 720659; call rule not given here; also: 0% is about no effect)
[12] = qHTS assay for small molecule agonists of the antioxidant response element (ARE) signaling pathway measured by Nrf2-dependant transcriptional activity (AID 720636; active = well fitted curve in the direction sought with a large enough effect in the repeat runs; an effect the other way counts as inactive or inconclusive;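 also: HepG2 cells with an ARE-driven luciferase reporter; % of control where 0% means no effect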)
How it was run: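 In HepG2 cells engineered with an Nrf2-responsive luciferase gene, ARE induction was quantified as luminescence after 16 hr compound treatment at 37 C.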

[13] = qHTS assay to identify small molecules that stimulate interleukin-8 (IL-8) secretion (AID 651758; active = well fitted activation curve with a large enough effect in the signal ratio; the % refers to the signal ratio; also: 0% is about no effect)
How it was run: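 Compounds are added to THP-1 cells (2000 per well) and left 16 hrs at 37 C. A labeled anti-IL-8 antibody pair is then added, and IL-8 secretion is measured by time-resolved FRET after 1-3 hrs at room temperature.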

Sequence of Peroxisome proliferator-activated receptor alpha (Homo sapiens) (Q07869 whole entry, looked up, the tested form may be a part): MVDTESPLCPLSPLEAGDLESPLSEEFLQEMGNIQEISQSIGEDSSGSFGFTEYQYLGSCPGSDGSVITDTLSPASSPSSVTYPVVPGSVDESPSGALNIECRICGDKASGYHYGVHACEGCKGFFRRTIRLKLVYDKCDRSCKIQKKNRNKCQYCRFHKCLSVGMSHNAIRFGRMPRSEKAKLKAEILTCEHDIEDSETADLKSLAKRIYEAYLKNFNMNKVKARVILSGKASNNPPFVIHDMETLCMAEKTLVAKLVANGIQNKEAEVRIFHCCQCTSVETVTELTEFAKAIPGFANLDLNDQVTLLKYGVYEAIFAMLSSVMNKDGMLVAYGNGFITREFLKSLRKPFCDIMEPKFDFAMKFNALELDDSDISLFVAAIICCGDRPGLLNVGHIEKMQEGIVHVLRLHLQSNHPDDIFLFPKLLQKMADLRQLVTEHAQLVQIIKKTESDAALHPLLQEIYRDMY
Sequence of Tumor necrosis factor (Homo sapiens) (P01375 whole entry, looked up): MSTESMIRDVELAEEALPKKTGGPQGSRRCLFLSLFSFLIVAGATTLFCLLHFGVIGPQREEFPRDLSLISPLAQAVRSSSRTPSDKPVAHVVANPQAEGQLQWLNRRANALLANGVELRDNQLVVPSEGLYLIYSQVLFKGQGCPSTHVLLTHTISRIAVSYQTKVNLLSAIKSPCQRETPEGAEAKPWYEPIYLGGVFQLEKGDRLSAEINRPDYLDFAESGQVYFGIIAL
Sequence of Nuclear receptor subfamily 1 group I member 2 (Rattus norvegicus) (Q9R1A7 whole entry, looked up): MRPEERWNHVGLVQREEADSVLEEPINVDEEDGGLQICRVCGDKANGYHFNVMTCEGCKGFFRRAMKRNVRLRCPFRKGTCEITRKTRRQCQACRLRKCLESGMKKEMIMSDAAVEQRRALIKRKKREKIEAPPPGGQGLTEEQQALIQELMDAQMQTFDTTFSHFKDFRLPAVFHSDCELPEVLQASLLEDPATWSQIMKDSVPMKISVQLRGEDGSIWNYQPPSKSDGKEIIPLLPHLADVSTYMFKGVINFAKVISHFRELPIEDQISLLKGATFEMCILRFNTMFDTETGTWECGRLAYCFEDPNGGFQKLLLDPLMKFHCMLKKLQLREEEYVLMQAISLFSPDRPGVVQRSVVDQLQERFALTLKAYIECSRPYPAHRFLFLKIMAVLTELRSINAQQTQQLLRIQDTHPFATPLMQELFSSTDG
Sequence of Nuclear receptor ROR-gamma (Homo sapiens) (P51449 whole entry, looked up): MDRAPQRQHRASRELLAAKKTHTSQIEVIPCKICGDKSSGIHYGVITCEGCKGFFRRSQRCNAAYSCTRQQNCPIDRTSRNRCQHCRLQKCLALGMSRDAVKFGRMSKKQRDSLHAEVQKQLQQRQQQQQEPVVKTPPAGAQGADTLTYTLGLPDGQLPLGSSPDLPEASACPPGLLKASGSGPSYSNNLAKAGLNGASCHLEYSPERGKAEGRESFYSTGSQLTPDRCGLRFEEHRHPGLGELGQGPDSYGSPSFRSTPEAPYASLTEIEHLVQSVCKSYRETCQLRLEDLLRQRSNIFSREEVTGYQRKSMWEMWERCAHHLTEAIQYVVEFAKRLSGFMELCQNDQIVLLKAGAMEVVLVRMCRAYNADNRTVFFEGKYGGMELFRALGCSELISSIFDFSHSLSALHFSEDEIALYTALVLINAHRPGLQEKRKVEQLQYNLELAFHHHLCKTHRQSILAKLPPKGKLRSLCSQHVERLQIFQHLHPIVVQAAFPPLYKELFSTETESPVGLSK

[O-]/[N+](=N\O)c1ccccc1
inactive: Potency [1] | Potency [2] | activation [3] 5.58% | max response [4] -0.0477% | Potency [5] | Potency [6] | max response [7] -5.46% | max response [8] -16.3% | Potency [9] | max response [10] -1.54% | outcome [11]

O=C(O)c1cccc([N+](=O)[O-])c1
inactive: Potency [1] | Potency [2] | activation [3] 0.347% and -2.14% | max response [4] -2.18% and -2.21% | Potency [5] | outcome [12] | max response [7] 20.3% and -7.83% | max response [8] 4.89% and -8.68% | Potency [9] | max response [10] -0.759% and -3.01% | outcome [11]

C=Cc1ccccn1
inactive: Potency [1] | Potency [2] | activation [3] 0.147% | max response [4] 0.108% | Potency [5] | outcome [12] | Potency [6] | max response [7] -6.91% | max response [8] 3.38% | Potency [9] | max response [10] 2.42% | outcome [11]

O=C(Cl)c1c(Cl)cccc1Cl
inactive: Potency [1] | Potency [2] | activation [3] -1.9% | max response [4] -3.46% | Potency [5] | outcome [12] | Potency [6] | max response [7] 10.8% | max response [8] 0.0079% | Potency [9] | max response [10] -2.88% | outcome [11]

c1ccc2c(c1)ccc1ncccc12
inactive: Potency [1] | Potency [2] | activation [3] 3.95% | max response [4] -1.09% | outcome [12] | max response [7] -7.13% | max response [8] 0.663% | Potency [9] | max response [10] 10.2% | outcome [11]

CCCCCCCCCCCCC1CO1 (stereo not drawn)
inactive: Potency [1] | Potency [2] | activation [3] 0.974% | max response [4] -4.01% | Potency [5] | outcome [12] | Potency [6] | max response [7] 1.04% | max response [8] -4.83% | Potency [9] | max response [10] 4.9% | outcome [11]

Nc1nc(CC(=O)O)cs1
inactive: Potency [1] | Potency [2] | activation [3] -0.467% | max response [4] 1.57% | Potency [5] | outcome [12] | Potency [6] | max response [7] 4.24% | max response [8] -0.757% | Potency [9] | max response [10] -3.19% | outcome [11]

CNc1ccc([N+](=O)[O-])cc1
inactive: Potency [1] | Potency [2] | activation [3] 1.91% | max response [4] -2.03% | Potency [5] | outcome [12] | max response [7] 5.65% | max response [8] 0.311% | Potency [9] | max response [10] 8.26% | outcome [11]

CC(C)Nc1ccccc1
inactive: Potency [2] | Potency [13] | activation [3] 0.225% | max response [4] -3.92% | Potency [5] | outcome [12] | Potency [6] | max response [7] -8.81% | max response [8] -1.42% | Potency [9] | max response [10] 4.55% | outcome [11]

CC(=O)C1(C)CC2=C(CCCC2(C)C)CC1C (stereo not drawn)
inactive: Potency [2] | activation [3] -1.01% | max response [4] -0.376% | Potency [5] | outcome [12] | Potency [6] | max response [7] 5.61% | max response [8] -9.23% | Potency [9] | max response [10] 2.11% | outcome [11]

Nc1ccc([N+](=O)[O-])c(N)c1
inactive: Potency [2] | Potency [13] | activation [3] 1.41% | max response [4] -0.849% | Potency [5] | outcome [12] | Potency [6] | max response [7] -4.59% | max response [8] 8.4% | Potency [9] | max response [10] 1.18% | outcome [11]

CCCCOCCOCCSC#N
inactive: Potency [1] | Potency [2] | activation [3] -0.297% | max response [4] 0.043% | Potency [5] | outcome [12] | Potency [6] | max response [7] -6.26% | max response [8] 5.15% | Potency [9] | max response [10] -2.98% | outcome [11]

CN(C)CCCNCCCN
inactive: Potency [1] | Potency [2] | activation [3] 0.0352% | max response [4] -2.56% | Potency [5] | outcome [12] | Potency [6] | max response [7] -2.03% | max response [8] -0.667% | Potency [9] | max response [10] -0.438% | outcome [11]

CC(C)(O)CCC(C)(C)O
inactive: Potency [1] | Potency [2] | activation [3] 1.58% | max response [4] -3.81% | Potency [5] | outcome [12] | max response [7] -2.27% | max response [8] 2.13% | Potency [9] | max response [10] 3.24% | outcome [11]

CCCCCCCCC
inactive: Potency [1] | Potency [2] | activation [3] 0.0249% | max response [4] -0.317% | Potency [5] | outcome [12] | Potency [6] | max response [7] 3.15% | max response [8] 9.61% | Potency [9] | max response [10] 3.91% | outcome [11]
